Activity calls are given as the source filed them. Calls come from the whole dose curve; as a rule, active = well fitted curve in the direction sought with a large enough effect; inconclusive = small, poorly fitted or top-dose-only effect, or another doubt; inactive = no such curve, though single readings can be large or run the other way.
What follows are compounds tested against Alpha-galactosidase (Coffea arabica) (UniProt Q42656) (assay: Counterscreen for Glucocerebrosidase Inhibitors: qHTS Assay for Coffee Bean alpha-Galactosidase at pH 4.5 (AID 957)). Conditions: purified coffee bean alpha-galactosidase, fluorogenic substrate; series mostly up to 76.9 µM.
Chain of Alpha-galactosidase (Coffea arabica) (Q42656 whole entry, looked up): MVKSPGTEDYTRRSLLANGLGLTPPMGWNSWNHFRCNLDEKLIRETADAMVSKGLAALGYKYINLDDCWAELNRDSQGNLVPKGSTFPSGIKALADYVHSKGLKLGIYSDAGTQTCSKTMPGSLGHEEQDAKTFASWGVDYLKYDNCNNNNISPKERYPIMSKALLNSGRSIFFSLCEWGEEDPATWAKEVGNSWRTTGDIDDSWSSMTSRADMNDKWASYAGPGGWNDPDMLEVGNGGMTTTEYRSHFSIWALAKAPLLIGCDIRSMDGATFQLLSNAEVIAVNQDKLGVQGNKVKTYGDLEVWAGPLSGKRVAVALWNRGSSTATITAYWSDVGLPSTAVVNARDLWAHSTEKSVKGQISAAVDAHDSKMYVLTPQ
How it was run: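 Enzyme is added first (2 nM final), then compounds titrated from 0.7 nM to 77 uM, then 80 uM 4-methylumbelliferyl alpha-D-galactopyranoside; after 20 min at room temperature a pH 10 NaOH/glycine stop precedes fluorescence reading at 365/440 nm.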
For `CCCn1c(C)c(C(=O)c2ccc3ccccc3c2)c2ccccc21`, the outcome was “inactive”.
`NNC(=O)c1ccc(O)cc1` was tested, and the outcome was “inactive”.
`NC(N)=NOCC[C@H](N)C(=O)O` was tested, and the outcome was “inactive”.
For `CC(C)NP(=O)(NC(C)C)OP(=O)(NC(C)C)NC(C)C`, the outcome was “inactive”.
`CN1CCc2cccc(Cl)c2CC1` was tested, and the outcome was “inactive”.
For `CCCN(CCC)[C@H]1CCc2c(F)ccc(O)c2C1`, the outcome was “inactive”.
With `C[N+](C)(C)CCOC(=O)CBr` the outcome was “inactive”.
`Cc1[nH]c2ccc(O)cc2c1CCN` was tested, and the outcome was “inactive”.
With `O=S1(=O)N(CCN2CC=C(c3c[nH]c4cc(F)ccc34)CC2)c2cccc3c2N1CCC3` the outcome was “inactive”.
In the case of `C[N+]1(C)CCN(c2ccccc2)CC1`, the outcome is reported as “inactive”.
`CCCN(CCC)[C@@H]1CCc2cccc(O)c2C1` was tested, and the outcome was “inactive”.
In the case of `COc1ccc2[nH]cc(CCN)c2c1`, the outcome is reported as “inactive”.
For `O=P(O)(O)C(Cl)(Cl)P(=O)(O)O`, the outcome was “inactive”.
For `c1ccc2cc(CC3=NCCN3)ccc2c1`, the outcome was “inactive”.
With `O=[N+]([O-])c1ccc2nc(N3CCNCC3)ccc2c1` the outcome was “inactive”.
For `Nc1ccc(CCN2CCN(c3cccc(C(F)(F)F)c3)CC2)cc1`, the outcome was “inactive”.
For `COc1ccc2c(c1)/C(=C/c1cnc[nH]1)C(=O)N2`, the outcome was “inactive”.
For `C[N+]1(C)CCC(OC(=O)C(c2ccccc2)c2ccccc2)CC1`, the outcome was “inactive”.
In the case of `C[C@H](N)CN1CCc2ccc(Br)cc21`, the outcome is reported as “inactive”.
In the case of `CNC(=O)OCC[N+](C)(C)C`, the outcome is reported as “inactive”.
In the case of `c1ccc2c(N3CCNCC3)cccc2c1`, the outcome is reported as “inactive”.
`C[C@@H]1[C@@H]2Cc3ccc(O)cc3[C@@]1(C)CCN2CC1CC1` was tested, and the outcome was “inactive”.
With `O=[N+]([O-])c1cc(O)c(O)c([N+](=O)[O-])c1` the outcome was “inactive”.
With `C[N+](C)(C)CC#CCOC(=O)Nc1cccc(Cl)c1` the outcome was “inactive”.
For `CCCN(CCC)C1Cc2cc(OC)c(OC)cc2C1`, the outcome was “inactive”.
For `C[N+](C)(C)CC#CCN1CCCC1=O`, the outcome was “inactive”.
With `CCN(CCCl)Cc1ccccc1Br` the outcome was “inactive”.
For `CP(=O)(O)C1=CCNCC1`, the outcome was “inactive”.
`Cc1sc2ccccc2c1CC1=NCCN1` was tested, and the outcome was “inactive”.
